The first test addresses Solute carrier family 2, facilitated glucose transporter member 1 (Homo sapiens) (UniProt P11166). Put plainly: ST_JUDE_LEISH: Cytotoxicity at 2uM final concentration against transgenic Leishmania Mexicana promastigotes LmGLUT1 that are glucose transport deficient and complemented with the human glucose transporter GLUT1. Activity is measured by DNA content using SYBR green in vitro. In kind it is functional.
Sequence of Solute carrier family 2, facilitated glucose transporter member 1 (Homo sapiens) (P11166 whole entry): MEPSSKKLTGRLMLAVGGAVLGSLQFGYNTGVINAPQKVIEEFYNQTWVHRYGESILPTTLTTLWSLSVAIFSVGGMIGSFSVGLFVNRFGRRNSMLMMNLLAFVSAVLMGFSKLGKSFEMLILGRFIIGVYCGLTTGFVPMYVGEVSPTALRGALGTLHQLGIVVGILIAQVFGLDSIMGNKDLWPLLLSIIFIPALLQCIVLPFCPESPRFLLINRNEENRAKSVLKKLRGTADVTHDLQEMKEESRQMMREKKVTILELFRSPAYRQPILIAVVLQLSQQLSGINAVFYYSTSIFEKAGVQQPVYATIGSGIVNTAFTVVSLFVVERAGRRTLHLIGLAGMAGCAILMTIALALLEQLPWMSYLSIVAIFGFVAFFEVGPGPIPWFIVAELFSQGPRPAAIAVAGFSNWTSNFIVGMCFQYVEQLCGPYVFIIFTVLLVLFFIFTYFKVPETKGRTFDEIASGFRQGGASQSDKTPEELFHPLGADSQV
The term inhibition denotes the relative decrease from the control value, in per cent. With `Oc1ccc(-c2ccccc2)cc1CN1CCCCCC1`, the inhibition came to 1.18%.

Turning to `c1cncc(CCNCc2ccc(-c3ccc(-c4nc5ccccc5[nH]4)s3)cc2)c1`, the inhibition was determined as 8.43%.

With `CCN(CC)CCNC(=O)c1ccc(NC(=O)c2oc3c(Cl)cccc3c2C)cc1`, the inhibition is 12.1%.

In the case of `CCCc1nc2c(N3CCCN(C(=O)NC4CCCCC4)CC3)cccc2n1Cc1ccccn1`, the inhibition is -2%.

Consider `COc1ccc(C(=O)NCC(C)(C)c2nc(-c3ccc(Cl)c(O)c3)c(-c3ccncc3)[nH]2)cc1OCCN(C(C)C)C(C)C`, for which the inhibition was -1.11%.

As for `c1ccc2c(C3CCN(CCCCOc4ccc5c(c4)CCN(C4CCC4)CC5)CC3)c[nH]c2c1`, the inhibition was -2.06%.

Turning to `OC(CNc1ccnc(Nc2cccc(Cl)c2)n1)c1cccc(F)c1` (stereo not given), the inhibition came out at 3.71%.

`O=C(Nc1cccc(OCc2ccccc2)c1)c1ccc(CN2CCC(Cc3ccccc3)CC2)cc1`: the inhibition is -0.83%.

As for `O=C(/C=C/c1ccc([N+](=O)[O-])cc1)N1CCC(NS(=O)(=O)c2ccc(Br)cc2)CC1`, the inhibition was -0.08%.

On to `Cc1cc(S(=O)(=O)N2CCCCC(c3ccc(C(F)(F)F)cc3)=N2)c(Cl)cc1Cl`, for which the inhibition worked out at 3.58%.

Consider `c1cc(CNC2Cc3ccccc3C2)cc(-c2cnc(N3CCNCC3)nc2)c1`, for which the inhibition stood at 0.76%.

For the molecule `COc1ccc2nccc([C@@H](O)CN3CCC(NCc4ccc5c(c4)NC(=O)C(C)S5)CC3)c2c1` (stereo not given in full), the inhibition was found to be 12.2%.

As for `COc1ccc(CNCc2cccc(-c3ccc(-c4nc5cc(C(F)(F)F)ccc5[nH]4)cc3)c2)cc1`, the inhibition amounted to 7.79%.

On to `Cc1cc(C2CCN(CCCCNC(=O)c3ccc(-c4ccc(C(F)(F)F)cc4)cc3)CC2)c(C)cc1OCC#N`, for which the inhibition is -0.43%.

For the molecule `CCN(CCCN1CCCCC1)c1cc(C)nc(Nc2ccc(C)cc2C)n1`, the inhibition came out at 1.88%.

In the case of `COc1ccc2nccc(N/N=C/c3ccccc3[N+](=O)[O-])c2c1`, the inhibition is 2.92%.

As for `O=C(/C=C/c1ccc(Cl)c(Cl)c1)NCCCCCN1CCCC(CNC(=O)Nc2ccc(C(F)(F)F)cc2)C1` (stereo not given), the inhibition was found to be 4.18%.

Take `CCOC(=O)c1ccc(NC(=O)c2ccccc2C(=O)O)cc1`: the inhibition is 0.53%.

As for `O=C(NC1CCC(N2CCC(c3nc4ccccc4s3)CC2)CC1)c1cc2ccccc2[nH]1` (stereo not given), the inhibition is -0.44%.

Regarding `CCCCNC(=N)Nc1ccc(OCCCOc2ccc(NC(=N)NCCCC)cc2)cc1`, the inhibition is -1.92%.

With `O=C(Cn1c(SCc2cccc(F)c2F)cc(=O)c2ccccc21)N(Cc1ccc(-c2ccc(C(F)(F)F)cc2)cc1)C1CCN(CCO)CC1`, the inhibition was -0.08%.

For the molecule `CCOCCCn1c(=N)c(C(=O)NC(C)c2ccccc2)cc2c(=O)n3cccc(C)c3nc21` (stereo not given), the inhibition stood at 7.84%.

For the molecule `CCN(CCCN1CCCCC1)c1cc(C)nc(Nc2ccc(F)c(C(F)(F)F)c2)n1`, the inhibition is -1.41%.

As for `CC(C)CC(C)NC(=O)C1Cc2c([nH]c3ccc(F)cc23)C2(CCN(Cc3ccccc3)CC2)N1` (stereo not given), the inhibition was determined as 7.56%.

On to `O=C(Cn1cc(C=C2SC(=NC3CCCC3)N(C3CCCC3)C2=O)c2ccccc21)N1CCCC1`, for which the inhibition turned out to be 4.24%.

Regarding `Cc1cccc(-c2ccc(CNC3CCN(CC4Cn5c(=O)ccc6ccc(F)c4c65)CC3)cn2)c1` (stereo not given), the inhibition worked out at 6.75%.

Take `COc1ccc(CNC(=O)C2Cc3ccccc3CN2Cc2ccc3ccccc3c2)cc1` (stereo not given): the inhibition worked out at 2.51%.

Take `CCOc1ccc(C(=O)Nc2ccc(-c3nc4ccccc4[nH]3)cc2)cc1[N+](=O)[O-]`: the inhibition is 1.79%.

As for `COc1ccc2nccc(N3CCN(CCNCc4ccc5c(n4)NC(=O)CO5)CC3)c2n1`, the inhibition worked out at 11.2%.

With `COc1c(C2CCN(CCCCNC(=O)c3ccc(-c4ccc(C#N)cc4)nc3)CC2)ccc2c1CCCC2`, the inhibition was found to be 1.52%.

For the molecule `CN(C)C(=O)c1cccc(COc2ccc(N3C(N)=NC(N)=NC3(C)C)cc2Cl)c1`, the inhibition was 1.73%.

As for `CC(=O)COc1c(C2CCN(CCCCNC(=O)c3ccc(-c4ccc(C(F)(F)F)cc4)cc3)CC2)ccc2c1CCCC2`, the inhibition stood at 0.29%.

As for `CCc1cc(C(=O)c2cccc(C)c2)c(NC(=O)CN2CCN(C(=O)c3ccco3)CC2)s1`, the inhibition turned out to be 2.38%.

For the molecule `O=C(NC(NC(=S)Nc1ccc([N+](=O)[O-])cc1)C(Cl)(Cl)Cl)c1cccc(Cl)c1` (stereo not given), the inhibition was -0.29%.

For the molecule `COc1ccc(-c2ccc(NC(=O)c3ccccc3)cc2)cc1CN1CCCN(C)CC1`, the inhibition turned out to be 1.09%.

For `COc1ccc(NC(=O)c2csc(-c3cc(NC(=O)c4ccnc(N5CCCC5)c4)ccc3C)c2)cc1N1CCN(C)CC1`, the inhibition is 1.89%.

With `CC(=O)Nc1ccc(OCCN(Cc2ccccc2C(F)(F)F)c2ccc(C#N)c(C(F)(F)F)c2)cc1`, the inhibition amounted to 18.7%.

Consider `O=C(c1cncc(-c2ccccc2)c1)N(Cc1cncn1Cc1ccccc1F)CC1CC1`, for which the inhibition was determined as 0.88%.

In the case of `Clc1ccccc1OCc1ccccn1`, the inhibition stood at 3.19%.

Take `CC(C)CNCc1cccc(-c2ccc(CNc3ccc(C(=O)c4ccccc4)cc3)cc2)c1`: the inhibition is 1.27%.

The target of the next test is Hexose transporter 1 (Plasmodium falciparum) (UniProt O97467). Put plainly: ST_JUDE_LEISH: Cytotoxicity at 2uM final concentration against transgenic Leishmania Mexicana promastigotes LmPfHT that are glucose transport deficient and complemented with the Plasmodium falciparum hexose transporter. Activity is measured by DNA content using SYBR green in vitro. It counts as functional.
Turning to `Oc1ccc(-c2ccccc2)cc1CN1CCCCCC1`, the inhibition came to 2.49%.

As to `c1cncc(CCNCc2ccc(-c3ccc(-c4nc5ccccc5[nH]4)s3)cc2)c1`, the inhibition worked out at 6.34%.

As to `CCN(CC)CCNC(=O)c1ccc(NC(=O)c2oc3c(Cl)cccc3c2C)cc1`, the inhibition came to 8.3%.

Take `CCCc1nc2c(N3CCCN(C(=O)NC4CCCCC4)CC3)cccc2n1Cc1ccccn1`: the inhibition is -1.61%.

On to `COc1ccc(C(=O)NCC(C)(C)c2nc(-c3ccc(Cl)c(O)c3)c(-c3ccncc3)[nH]2)cc1OCCN(C(C)C)C(C)C`, for which the inhibition was -0.86%.

As to `c1ccc2c(C3CCN(CCCCOc4ccc5c(c4)CCN(C4CCC4)CC5)CC3)c[nH]c2c1`, the inhibition stood at 3.7%.

As for `OC(CNc1ccnc(Nc2cccc(Cl)c2)n1)c1cccc(F)c1` (stereo not given), the inhibition came out at 4.41%.

`O=C(Nc1cccc(OCc2ccccc2)c1)c1ccc(CN2CCC(Cc3ccccc3)CC2)cc1`: the inhibition was -1.67%.

As for `O=C(/C=C/c1ccc([N+](=O)[O-])cc1)N1CCC(NS(=O)(=O)c2ccc(Br)cc2)CC1`, the inhibition came to 1.13%.

For `Cc1cc(S(=O)(=O)N2CCCCC(c3ccc(C(F)(F)F)cc3)=N2)c(Cl)cc1Cl`, the inhibition was found to be 4.02%.

`c1cc(CNC2Cc3ccccc3C2)cc(-c2cnc(N3CCNCC3)nc2)c1`: the inhibition is 2.77%.

As to `COc1ccc2nccc([C@@H](O)CN3CCC(NCc4ccc5c(c4)NC(=O)C(C)S5)CC3)c2c1` (stereo not given in full), the inhibition came to 1.99%.

With `COc1ccc(CNCc2cccc(-c3ccc(-c4nc5cc(C(F)(F)F)ccc5[nH]4)cc3)c2)cc1`, the inhibition turned out to be 6.65%.

Take `Cc1cc(C2CCN(CCCCNC(=O)c3ccc(-c4ccc(C(F)(F)F)cc4)cc3)CC2)c(C)cc1OCC#N`: the inhibition stood at 1.3%.

For `CCN(CCCN1CCCCC1)c1cc(C)nc(Nc2ccc(C)cc2C)n1`, the inhibition worked out at 1.53%.

Take `COc1ccc2nccc(N/N=C/c3ccccc3[N+](=O)[O-])c2c1`: the inhibition worked out at 4.3%.

On to `O=C(/C=C/c1ccc(Cl)c(Cl)c1)NCCCCCN1CCCC(CNC(=O)Nc2ccc(C(F)(F)F)cc2)C1` (stereo not given), for which the inhibition is 3.11%.

On to `CCOC(=O)c1ccc(NC(=O)c2ccccc2C(=O)O)cc1`, for which the inhibition was found to be 1.23%.

Turning to `O=C(NC1CCC(N2CCC(c3nc4ccccc4s3)CC2)CC1)c1cc2ccccc2[nH]1` (stereo not given), the inhibition is -2.33%.

With `CCCCNC(=N)Nc1ccc(OCCCOc2ccc(NC(=N)NCCCC)cc2)cc1`, the inhibition was -1.63%.

For the molecule `O=C(Cn1c(SCc2cccc(F)c2F)cc(=O)c2ccccc21)N(Cc1ccc(-c2ccc(C(F)(F)F)cc2)cc1)C1CCN(CCO)CC1`, the inhibition is -0.44%.

For `CCOCCCn1c(=N)c(C(=O)NC(C)c2ccccc2)cc2c(=O)n3cccc(C)c3nc21` (stereo not given), the inhibition was determined as 6.01%.

Turning to `CCN(CCCN1CCCCC1)c1cc(C)nc(Nc2ccc(F)c(C(F)(F)F)c2)n1`, the inhibition is -1.38%.

With `CC(C)CC(C)NC(=O)C1Cc2c([nH]c3ccc(F)cc23)C2(CCN(Cc3ccccc3)CC2)N1` (stereo not given), the inhibition came out at 12.3%.

Consider `O=C(Cn1cc(C=C2SC(=NC3CCCC3)N(C3CCCC3)C2=O)c2ccccc21)N1CCCC1`, for which the inhibition amounted to 1.46%.

On to `Cc1cccc(-c2ccc(CNC3CCN(CC4Cn5c(=O)ccc6ccc(F)c4c65)CC3)cn2)c1` (stereo not given), for which the inhibition came out at 7.42%.

For `COc1ccc(CNC(=O)C2Cc3ccccc3CN2Cc2ccc3ccccc3c2)cc1` (stereo not given), the inhibition was 1.12%.

For the molecule `CCOc1ccc(C(=O)Nc2ccc(-c3nc4ccccc4[nH]3)cc2)cc1[N+](=O)[O-]`, the inhibition is 2.52%.

Consider `COc1ccc2nccc(N3CCN(CCNCc4ccc5c(n4)NC(=O)CO5)CC3)c2n1`, for which the inhibition is 9.11%.

With `COc1c(C2CCN(CCCCNC(=O)c3ccc(-c4ccc(C#N)cc4)nc3)CC2)ccc2c1CCCC2`, the inhibition was 2.03%.

As to `CN(C)C(=O)c1cccc(COc2ccc(N3C(N)=NC(N)=NC3(C)C)cc2Cl)c1`, the inhibition came to 1.77%.

Regarding `CC(=O)COc1c(C2CCN(CCCCNC(=O)c3ccc(-c4ccc(C(F)(F)F)cc4)cc3)CC2)ccc2c1CCCC2`, the inhibition was 5.93%.

As for `CCc1cc(C(=O)c2cccc(C)c2)c(NC(=O)CN2CCN(C(=O)c3ccco3)CC2)s1`, the inhibition was 2.67%.

For the molecule `O=C(NC(NC(=S)Nc1ccc([N+](=O)[O-])cc1)C(Cl)(Cl)Cl)c1cccc(Cl)c1` (stereo not given), the inhibition is -1.54%.

For the molecule `COc1ccc(-c2ccc(NC(=O)c3ccccc3)cc2)cc1CN1CCCN(C)CC1`, the inhibition was -0.14%.

Turning to `COc1ccc(NC(=O)c2csc(-c3cc(NC(=O)c4ccnc(N5CCCC5)c4)ccc3C)c2)cc1N1CCN(C)CC1`, the inhibition stood at 2.56%.

Take `CC(=O)Nc1ccc(OCCN(Cc2ccccc2C(F)(F)F)c2ccc(C#N)c(C(F)(F)F)c2)cc1`: the inhibition is 16%.

Consider `O=C(c1cncc(-c2ccccc2)c1)N(Cc1cncn1Cc1ccccc1F)CC1CC1`, for which the inhibition worked out at 0.96%.

On to `Clc1ccccc1OCc1ccccn1`, for which the inhibition came to 2.07%.

Regarding `CC(C)CNCc1cccc(-c2ccc(CNc3ccc(C(=O)c4ccccc4)cc3)cc2)c1`, the inhibition is 0.62%.

The values are drawn from ChEMBL document CHEMBL3433997, “St. Jude Leishmania screening dataset” (2016).
